Source: PubChem BioAssay
CHX counter – affects cycloheximide protein synthesis inhibition readout, counter-screen; cell reporter, cycloheximide protein synthesis inhibition counterscreen; max response, %; actives 12% (n = 300,000); in the data active means max response mostly above about 13%, no sharp cut-off; inactive means mostly below about 14%; further: read at 38.3 µM for the half of the compounds with a filed dose; 0% is about no effect
Pf growth 48h – inhibits P. falciparum growth in the first generation, 48 h; P. falciparum luciferase growth in erythrocytes, 48 h; Potency, µM (titrated, usually from 28.7 µM), for inactives: at the top dose activity change, negative = inhibition, most hits filed as inhibitors; actives 5.9% (n = 310,000); AID 504832; further: potency means the concentration at half of the fitted maximal effect; on the % scale 0 is the no-effect control and ±100 the full control effect
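Luminescence readout; reporter = integrated firefly luciferase in P. falciparum. RBC culture at 2% hematocrit, 0.1% parasitemia final, 37 C/5% CO2; decreased signal taken as growth inhibition.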
Pf growth 96h – P. falciparum growth inhibition at 96 hour, primary screen for plastid delayed-death inhibitors | actives 6.9% (n = 320,000) | Potency, µM (top dose mostly 28.7 µM), inactives show at the highest dose activity change, negative = inhibition, most hits filed as inhibitors | P. falciparum luciferase reporter growth, 96 h | AID 504834; further: potency means the concentration at half of the fitted maximal effect; on the % scale 0 is the no-effect control and ±100 the full control effect
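P. falciparum expressing integrated firefly luciferase grown in erythrocytes (2% hematocrit, 0.05% parasitemia final) with compounds for 96 hours at 37 C, 5% CO2. Growth inhibition read as loss of luminescence after adding luciferase detection reagent.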
HCMV antiviral – blocks human cytomegalovirus replication | HFF cells, HCMV-luciferase reporter, 72 h; hits give low values | activity change, negative = inhibition, % at 57.5 µM | actives 4.5% (n = 410,000) | AID 1259415; in the data active means activity change below about -60%; inconclusive means no clear call, values can overlap the other calls; inactive means above about -39%; further: on the % scale 0 is the no-effect control and ±100 the full control effect
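Compounds were evaluated in HFFs infected with an HCMV luciferase reporter virus (MOI 1 PFU/cell). Luciferase in lysates collected 72 h post infection served as the replication measure.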
Shiga toxin inh – inhibitors of Shiga toxin in Vero cells; Vero cells, Shiga toxin protein synthesis inhibition reporter; inhibition, % at 38.7 µM; actives 9.2% (n = 290,000); AID 2315; in the data active means inhibition mostly above about 28%, no sharp cut-off; inactive means mostly below about 43%; further: 0% is about no effect
Numbers without * were called inactive; u = inconclusive; x = not tested or not shown. Compounds with a hit are over-represented: about 20% of the library has one in this group of screens. Unless noted, the call rests on the fitted dose curve; in most records, active means well fitted inhibition curve with a large enough effect; inconclusive means small, poorly fitted or top-dose-only effect, or another doubt; inactive means no such curve, though single readings can be large or run the other way.

SMILES	CHX counter	Pf growth 48h	Pf growth 96h	HCMV antiviral	Shiga toxin inh
COc1ccc(/C=C2\Oc3cc(OC(=O)N4CCOCC4)ccc3C2=O)c(OC)c1	2.7	0.3%	u	19.1	24.4
COc1ccccc1OCCn1c(=O)oc2ccc(C)cc21	-4.6	u	-6.8%	34.4	17.5
O=S(=O)(Cc1cc(-c2ccccc2Cl)no1)c1ccccc1	37.5*	69.3%	5.7%	34.5	121.0*
Cc1ccc(S(=O)(=O)Nc2ccccc2CNc2ccc(Br)cn2)cc1	7.1	11.7µM*	10.4%	-4.6	8.1
CN(Cc1ccc(Cl)cc1Cl)C(=O)Cc1ccc(S(=O)(=O)N2CCOCC2)s1	x	x	x	-33.4	x
O=S(=O)(NC1=NCCCCC1)c1ccc2ccccc2c1	23.3*	28.5%	35.5%	31.2	20.9
Oc1ccc(/C=C/c2ccnc3ccccc23)cc1	110.9*	u	-102.8%	-60.9*	108.6*
Cc1cccc(-n2nc(CC#N)c(C#N)c2N)c1	0.5	19.3%	13.9%	-12.0	-8.7
N/C(=N\OC(=O)CCCCCN1C(=O)c2ccccc2C1=O)c1ccccc1	36.5*	40.3%	44.6%	4.5	70.7*
CCOc1ccccc1-c1cc(-c2n[nH]c(=S)n2CC)c2ccccc2n1	-2.5	1.85µM*	1.65µM*	11.8	26.5
Cc1cc(C(=O)CSc2nnc(CCC(N)=O)n2C)c(C)n1C1CC1	x	12.6%	7.1%	-11.2	x
Cc1ccc(C2=NN(CCC(=O)NCCc3cccc(C)c3)C(=O)CC2)cc1	x	x	x	-19.7	x
CCC(C(=O)NCCc1ccc(S(N)(=O)=O)cc1)c1ccccc1 (centres undefined)	x	x	x	22.0	x
CCOCC(=O)N1CCN(c2cccc(Cl)c2)CC1	0.6	-7.7%	52.7%	u	20.3
COC(=O)Cn1c(=O)c2cccn2c2ccc(F)cc21	x	x	x	-7.0	x
CCOc1cccc(-c2cc(-c3n[nH]c(=S)n3CC)c3ccccc3n2)c1	0.2	13.1µM*	11.7µM*	-25.2	13.3
CCC(C(=O)NCCCN1CCCC1=O)n1c2ccccc2c2nc(=O)cc(C)n21 (centres undefined)	-8.5	10.7%	u	-17.6	-5.0
CN(C)c1ccc(C2C=C(c3ccccc3)Nc3nnnn32)cc1 (centres undefined)	x	x	x	28.3	x
Clc1cccc(-c2cc3nc4c(c(N5CCN(c6cnccn6)CC5)n3n2)CCCC4)c1	38.2*	2.08µM*	-20.3%	-25.6	36.7*
Fc1ccc(C2=CC(c3cccs3)n3nnnc3N2)cc1 (centres undefined)	27.1*	25.3%	20.2%	13.6	58.8*
CC(C)(C)c1ccc(/C=C2\Oc3cc(O)ccc3C2=O)cc1	61.0*	u	u	-91.5*	125.4*
O=C1CCCN2N=C(SCC(=O)Nc3ccccc3C(F)(F)F)SC2=N1	0.9	u	u	72.3	-10.6
CCn1c(-c2c[nH]c3ccccc23)n[nH]c1=S	-2.8	20.5%	x	2.0	-2.8
CCN(CC)C(=O)Oc1cc2c(-c3cc4cccc(OC)c4o3)cc(=O)oc2cc1C	20.9	10.4µM*	10.4µM*	-17.0	-3.5
COC(=O)c1ccc(OC)c(Cn2c(=O)n(-c3ccc(C)cc3)c(=O)c3c2cnn3C)c1	x	x	x	18.5	x
SMILES	CHX counter	Pf growth 48h	Pf growth 96h	HCMV antiviral	Shiga toxin inh
Clc1ccc(C2[C@H]3CN(Cc4cccnc4)[C@H](c4ccccc4)C34CC2(c2ccccc2)C4)cn1 (some centres undefined)	-4.4	10.4µM*	8.28µM*	8.0	-5.5
COc1ccccc1N1CCN(C(=O)c2ccc(CS(=O)(=O)c3ccccc3OC)o2)CC1	14.7*	u	9.28µM*	-22.0	10.5
Cc1cc(=O)c2cc(C(=O)c3ccccc3)ccc2[nH]1	9.4*	13.1µM*	u	u	37.9
CCCCC1(CC)SCC(=O)NC1=O (centres undefined)	x	x	x	15.4	x
O=C(CCN1C(=O)/C(=C/c2ccc(F)cc2)SC1=S)NNC(=O)c1ccncc1	-2.3	-1.2%	5.3%	-21.0	-6.9
Cc1cccc(-n2ccnc2SCC(=O)Nc2cccc(S(=O)(=O)NC3=NCCC3)c2)c1C	x	10.4µM*	-21.2%	-23.0	x
Cc1cc(C)cc(NC(=O)C2CCN(C(=O)[C@@H]3Cc4ccccc4CN3)CC2)c1	-3.2	1.6%	5.9%	-7.4	17.3
O=C(C=P(c1ccccc1)(c1ccccc1)c1ccccc1)c1ccccc1-c1ccccc1C(=O)C=P(c1ccccc1)(c1ccccc1)c1ccccc1	x	x	x	-98.4*	x
CC1=C(C)/C(=N\OC(=O)/C=C/c2ccccc2)C=CC1=O	23.9	10.4µM*	u	-31.3	-9.6
